± gives the standard deviation.
tested on: RAW-Dual (murine macrophage reporter line); assay: NF-kB reporter (SEAP) activity fold change vs agonist alone; higher = enhanced NF-kB activity; settings: modulator concentration 10 µM; agonist: LPS 0.1 ug/mL
Outline: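 RAW-Dual murine macrophage reporter cells were seeded at 50 000 per well in 384-well plates and pre-incubated 1 hour at 37 °C with compound pin-transferred to 10 μM final. After 1 hour, a PRR agonist was added and cells incubated overnight. Supernatant NF-κB (SEAP, QUANTI-Blue, 620 nm absorbance) and IRF (Lucia luciferase, QUANTI-Luc, luminescence) signals were divided by the mean agonist-only control on the same plate to give fold change. Two replicate plates were averaged, with errors by propagation.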

Structure (SMILES) | NF-kB reporter
CC(NCCc1c[nH]c2ccccc12)=C1C(=O)c2ccccc2C1=O | 0.979 ± 0.11
Cc1c(Cl)cccc1S(=O)(=O)NCc1ccnc(N2CCCC2=O)c1 | 1.03 ± 0.094
CN(C)C/C=C/C(=O)Nc1cc2c(Nc3ccc(F)c(Cl)c3)ncnc2cc1O[C@H]1CCOC1.O=C(O)/C=C\C(=O)O.O=C(O)/C=C\C(=O)O | 0.661 ± 0.089
CCCOc1cccc(C(=O)Nc2cccc(S(N)(=O)=O)c2)c1 | 0.97 ± 0.057
Cc1ccc2[nH]c3nc(NN)nnc3c2c1 | 0.929 ± 0.077
CCN(CC)S(=O)(=O)c1ccc(C(=O)Nc2cc(C)nn2-c2nc(C)c(C)c(=O)[nH]2)cc1 | 0.267 ± 0.065
Cc1cc(C)n2nc(C(=O)NN=Cc3ccc(N(C)C)cc3)nc2n1 | 1.09 ± 0.067
Cc1ccc(CSCCNC(=O)CN(c2cccc(C)c2)S(C)(=O)=O)cc1 | 1.01 ± 0.056
CC1CCc2cc(F)cc3c(=O)c(C(=O)O)cn1c23 (configuration not stated) | 1.01 ± 0.074
CN1C2CCCC1CC(NC(=O)c1nn(C)c3ccccc13)C2.Cl (configuration not stated) | 0.879 ± 0.044
O=C(CCc1ccc(O)cc1)c1c(O)cc(O)cc1O | 1.07 ± 0.085
COc1ccc(-n2cnc3cc(NC(C)=O)ccc32)cc1 | 0.973 ± 0.089
NC(=O)c1ncn([C@@H]2O[C@H](CO)[C@@H](O)[C@H]2O)n1 | 1.07 ± 0.14
O=c1[nH]c(NN=Cc2c3ccccc3cc3ccccc23)nc2ccccc12 | 1.03 ± 0.061
COc1ccc(C(=O)N2CC(n3cc(CN4CCCC4=O)nn3)C2)cc1F | 1.01 ± 0.077
CCOC(=O)c1cc(-c2ccccc2)sc1NC(=O)C(C)(C)C | 0.907 ± 0.055
O=C(O)CC(C(=O)O)N1C(=O)C(=C2C(=O)Nc3ccc(Br)cc32)SC1=S (configuration not stated) | 1.05 ± 0.11
N#Cc1nc(-c2ccc(COc3ccccc3)o2)oc1N1CCCCC1 | 1.24 ± 0.077
NC(N)=NN=Cc1ccc(OS(=O)(=O)c2ccccc2)cc1 | 0.954 ± 0.048
CC(C)OC(=O)c1c(NC(=O)C2CC=CCC2C(=O)O)sc2c1CCCC2 (configuration not stated) | 0.999 ± 0.056
CCOC(C#CCN(CC)CC)(c1ccccc1)c1ccccc1.Cl | 0.353 ± 0.049
CCN(CC)C(=O)N1CCN(C)CC1 [Prestw-284] | 1.03 ± 0.064

same assay, conditions: modulator concentration 10 µM; agonist: MPLA […]

Structure (SMILES) | NF-kB reporter
CN1CCN(c2ccc(-c3cccc(NC(=O)COc4ccc(Cl)cc4Cl)c3)nn2)CC1 | 1 ± 0.13
O=C(CCN1C(=O)c2cccc([N+](=O)[O-])c2C1=O)Nc1ccc(Cl)cc1 | 0.899 ± 0.077
N#CCCC1(CCC#N)S(=O)(=O)CC(c2ccc(Cl)cc2)CS1(=O)=O | 0.623 ± 0.05
Fc1ccc(Nc2nc(NN=Cc3ccc(Cl)cc3)nc(N3CCCCC3)n2)cc1 | 1.01 ± 0.1
CC(C)(C)C1CCC(OC(=O)CCC(=O)O)CC1 (configuration not stated) | 0.903 ± 0.087
Fc1ccccc1C=NNc1nc(-c2ccccc2)cc(-c2ccccc2)n1 | 1.05 ± 0.17
NC(=O)c1ccc(N2CCOCC2)c([N+](=O)[O-])c1 | 0.935 ± 0.026
O=C(NCC1CCCO1)c1[nH]nnc1-c1ccc(F)cc1 (configuration not stated) | 1.01 ± 0.05
COC(=O)C1=CN(CC2CCCO2)C=C(C(=O)OC)C1c1cccc(Cl)c1 (configuration not stated) | 0.83 ± 0.072
COc1ccc(CCn2c(C)c(C)n3c4c(=O)n(CCC(C)C)c(=O)n(C)c4nc23)cc1OC | 1.15 ± 0.14
CC1(C)NC(=O)N(c2ccc([N+](=O)[O-])c(C(F)(F)F)c2)C1=O | 0.897 ± 0.052
O=C(Nc1nc2cccc(-c3ccc(CN4CCS(=O)(=O)CC4)cc3)n2n1)C1CC1 | 0.873 ± 0.05
COc1ccc2cc(Br)ccc2c1CC(N)=O | 1.04 ± 0.046
Cc1sc2ncnc(Nc3ccc(F)cc3)c2c1C | 1.22 ± 0.071
CC1CCN(c2cc(N3CCNCC3)ncn2)CC1 | 1.02 ± 0.069
Oc1cccc(C=Nc2ccc(N=Cc3cccc(O)c3O)cc2)c1O | 0.783 ± 0.079
C=C1CCC2C(C)(CO)C(O)CCC2(C)C1CC=C1C(=O)OCC1O (configuration not stated) | 0.755 ± 0.11
COC1CCN(C2CCN(S(=O)(=O)c3ccccc3)CC2)CC1 | 0.977 ± 0.062
CC(NCCc1c[nH]c2ccccc12)=C1C(=O)c2ccccc2C1=O | 1.15 ± 0.05
Cc1c(Cl)cccc1S(=O)(=O)NCc1ccnc(N2CCCC2=O)c1 | 0.92 ± 0.043

Structure (SMILES) | NF-kB reporter
CN(C)C/C=C/C(=O)Nc1cc2c(Nc3ccc(F)c(Cl)c3)ncnc2cc1O[C@H]1CCOC1.O=C(O)/C=C\C(=O)O.O=C(O)/C=C\C(=O)O | 0.613 ± 0.034
CCCOc1cccc(C(=O)Nc2cccc(S(N)(=O)=O)c2)c1 | 0.945 ± 0.058
Cc1ccc2[nH]c3nc(NN)nnc3c2c1 | 0.967 ± 0.024
CCN(CC)S(=O)(=O)c1ccc(C(=O)Nc2cc(C)nn2-c2nc(C)c(C)c(=O)[nH]2)cc1 | 0.434 ± 0.015
Cc1cc(C)n2nc(C(=O)NN=Cc3ccc(N(C)C)cc3)nc2n1 | 0.934 ± 0.084
Cc1ccc(CSCCNC(=O)CN(c2cccc(C)c2)S(C)(=O)=O)cc1 | 0.99 ± 0.061
CC1CCc2cc(F)cc3c(=O)c(C(=O)O)cn1c23 (configuration not stated) | 1.01 ± 0.066
CN1C2CCCC1CC(NC(=O)c1nn(C)c3ccccc13)C2.Cl (configuration not stated) | 0.984 ± 0.069
O=C(CCc1ccc(O)cc1)c1c(O)cc(O)cc1O | 1.13 ± 0.088
COc1ccc(-n2cnc3cc(NC(C)=O)ccc32)cc1 | 0.885 ± 0.07
NC(=O)c1ncn([C@@H]2O[C@H](CO)[C@@H](O)[C@H]2O)n1 | 0.86 ± 0.084
O=c1[nH]c(NN=Cc2c3ccccc3cc3ccccc23)nc2ccccc12 | 0.971 ± 0.066
COc1ccc(C(=O)N2CC(n3cc(CN4CCCC4=O)nn3)C2)cc1F | 1 ± 0.045
CCOC(=O)c1cc(-c2ccccc2)sc1NC(=O)C(C)(C)C | 1.2 ± 0.17
O=C(O)CC(C(=O)O)N1C(=O)C(=C2C(=O)Nc3ccc(Br)cc32)SC1=S (configuration not stated) | 0.837 ± 0.069
N#Cc1nc(-c2ccc(COc3ccccc3)o2)oc1N1CCCCC1 | 1.12 ± 0.069
NC(N)=NN=Cc1ccc(OS(=O)(=O)c2ccccc2)cc1 | 1.18 ± 0.14
CC(C)OC(=O)c1c(NC(=O)C2CC=CCC2C(=O)O)sc2c1CCCC2 (configuration not stated) | 0.901 ± 0.054
CCOC(C#CCN(CC)CC)(c1ccccc1)c1ccccc1.Cl | 0.424 ± 0.031
CCN(CC)C(=O)N1CCN(C)CC1 [Prestw-284] | 0.96 ± 0.062

From the supplement of paper PMC10646978
